Experiment [1] can be described thus: NCI Yeast Anticancer Drug Screen. Data for the rad50 strain (AID 155).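 Also: 0% = growth of vehicle-only cultures of the same strain.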 The note with it: S. cerevisiae rad50 strain growth inhibition, active compounds read high. In a few lines:
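A DNA repair-deficient yeast mutant serves as the test organism; compound-induced growth inhibition is calculated against vehicle-treated cells.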

A short description of experiment [2]: NCI Yeast Anticancer Drug Screen. Data for the mec2-1 strain (AID 157). Conditions: S. cerevisiae mec2-1 strain, active compounds read high. In a few lines: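 Yeast mec2-1 mutant treated with compound. Readout: growth inhibition vs vehicle controls.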
The nature of experiment [3]: NCI Yeast Anticancer Drug Screen. Data for the sgs1 mgt1 strain (AID 161).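 Also: 0% = growth of cultures given vehicle only.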 Conditions: S. cerevisiae sgs1 mgt1 strain, active compounds read high. The method in brief: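 Read-out: growth inhibition vs vehicle controls. Cells: mutant yeast strain deficient in DNA damage repair.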
Experiment [4] can be described thus: NCI Yeast Anticancer Drug Screen. Data for the cln2 rad14 strain (AID 165).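 Also: 0% = growth equal to vehicle treated cultures.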 Conditions: S. cerevisiae cln2 rad14 strain, active compounds read high. The method in brief:
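cln2 rad14 yeast strain; compound exposure; growth inhibition read vs vehicle controls.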

A short description of experiment [5]: NCI Yeast Anticancer Drug Screen. Data for the bub3 strain (AID 167). The note with it: S. cerevisiae bub3 mutant strain, active compounds read high. In a few lines:
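Inhibition values come from growth of compound-treated mutant yeast normalised to vehicle-treated controls.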

The nature of experiment [6]: NCI Yeast Anticancer Drug Screen. Data for the mlh1 rad18 strain (AID 175). Conditions: S. cerevisiae mlh1 rad18 strain growth inhibition, active compounds read high. In a few lines:
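Yeast w/ defined DNA-repair lesions; compound exposure; growth vs vehicle controls → % inhibition.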

Setting [7] is: at 5.0 µM (retest, dose inferred, filed as 0.5).
Where [8] appears, read: at 50.0 µM (retest, dose inferred, filed as 5.0).

The text below walks through data of PubChem BioAssay (NCI).

Compounds without any hit were thinned out: in the full panel of roughly 79,000, 15% have a hit. Values without a mark were called inactive. Calls of active or inactive are those of the source. Rule as the data show it: active = growth inhibition above about 70%; inactive = the rest.

Regarding `Cc1nc2[nH]cc(C)c2c(=O)[nH]1`, the growth inhibition in experiment [1] (setting [7]) is 6%; in experiment [1] (setting [8]), -11%; in experiment [1] (at 50.0 µM) it was -24.8%; in experiment [2] (setting [7]), -4%; in experiment [2] (setting [8]), -14%; in experiment [2] (at 50.0 µM) it was -2.25%. For the same molecule, the growth inhibition was -1% in experiment [3] (setting [7]); -7% in experiment [3] (setting [8]); 4.1% in experiment [3] (at 50.0 µM); -11% in experiment [4] (setting [7]); -4% in experiment [4] (setting [8]); 35.1% in experiment [4] (at 50.0 µM). The growth inhibition is 2% in experiment [5] (setting [7]); -15% in experiment [5] (setting [8]); 4.6% in experiment [5] (at 50.0 µM); -10% in experiment [6] (setting [7]); -14% in experiment [6] (setting [8]); -8.2% in experiment [6] (at 50.0 µM).

For the molecule `CC(C(=O)O)C(N)C(=O)O` (stereo not given), the growth inhibition in experiment [1] (setting [7]) was -1%; in experiment [1] (setting [8]), 4%; in experiment [1] (at 50.0 µM), 99.5% (active); in experiment [2] (setting [7]) it was -1%; in experiment [2] (setting [8]), -6%; in experiment [2] (at 50.0 µM), 99.6% (active). For the same molecule, the growth inhibition in experiment [3] (setting [7]) is -2%; in experiment [3] (setting [8]), 2%; in experiment [3] (at 50.0 µM), 99.3% (active); in experiment [4] (setting [7]) it was 6%; in experiment [4] (setting [8]) it was -6%; in experiment [4] (at 50.0 µM), 99.5% (active). Besides, the growth inhibition in experiment [5] (setting [7]) is 4%; in experiment [5] (setting [8]), -7%; in experiment [5] (at 50.0 µM), 99.6% (active); in experiment [6] (setting [7]), -2%; in experiment [6] (setting [8]), 3%; in experiment [6] (at 50.0 µM), 99.5% (active).

`CC1(C)NC(=O)C(C)(C)NC1=O`: the growth inhibition in experiment [1] (setting [7]) is 4%; in experiment [1] (setting [8]), -2%; in experiment [1] (at 50.0 µM), -12.9%; in experiment [2] (setting [7]), 1%; in experiment [2] (setting [8]), 2%; in experiment [2] (at 50.0 µM) it was 5.8%. Besides, the growth inhibition was 0% in experiment [3] (setting [7]); -1% in experiment [3] (setting [8]); -7.4% in experiment [3] (at 50.0 µM); 2% in experiment [4] (setting [7]); 3% in experiment [4] (setting [8]); -19.9% in experiment [4] (at 50.0 µM). The growth inhibition was 4% in experiment [5] (setting [7]); -2% in experiment [5] (setting [8]); 48% in experiment [5] (at 50.0 µM); 3% in experiment [6] (setting [7]); 3% in experiment [6] (setting [8]); -14.8% in experiment [6] (at 50.0 µM).

Turning to `CCN(CC)C(=O)CCCCC(=O)OC(C)C`, the growth inhibition in experiment [1] (setting [7]) is 0%; in experiment [1] (setting [8]), -12%; in experiment [1] (at 50.0 µM) it was -2.2%; in experiment [2] (setting [7]), -2%; in experiment [2] (setting [8]), -2%; in experiment [2] (at 50.0 µM) it was -1.1%. In addition, the growth inhibition in experiment [3] (setting [7]) was -6%; in experiment [3] (setting [8]), -12%; in experiment [3] (at 50.0 µM), -24%; in experiment [4] (setting [7]), -7%; in experiment [4] (setting [8]) it was -1%; in experiment [4] (at 50.0 µM), 86.2% (active). Also, the growth inhibition in experiment [5] (setting [7]) is -3%; in experiment [5] (setting [8]), -10%; in experiment [5] (at 50.0 µM) it was -7.2%; in experiment [6] (setting [7]), -1%; in experiment [6] (setting [8]), -11%; in experiment [6] (at 50.0 µM), 21.9%.

`O=C1CCC(C(c2ccccc2)(c2ccccc2)c2ccccc2)CC1=O` (stereo not given): the growth inhibition in experiment [1] (setting [7]) was 0%; in experiment [1] (setting [8]), 99% (active); in experiment [1] (at 50.0 µM) it was -11.1%; in experiment [2] (setting [7]), -1%; in experiment [2] (setting [8]), 98% (active); in experiment [2] (at 50.0 µM), 16.9%. In addition, the growth inhibition is 0% in experiment [3] (setting [7]); 99% (active) in experiment [3] (setting [8]); -5.2% in experiment [3] (at 50.0 µM); -14% in experiment [4] (setting [7]); 99% (active) in experiment [4] (setting [8]); 22.5% in experiment [4] (at 50.0 µM). Besides, the growth inhibition is -3% in experiment [5] (setting [7]); 99% (active) in experiment [5] (setting [8]); 0.85% in experiment [5] (at 50.0 µM); -1% in experiment [6] (setting [7]); 99% (active) in experiment [6] (setting [8]); -10.2% in experiment [6] (at 50.0 µM).

Take `Clc1nnc(Cl)s1`: the growth inhibition in experiment [1] (setting [7]) is 3%; in experiment [1] (setting [8]) it was 36%; in experiment [1] (at 50.0 µM), 29.1%; in experiment [2] (setting [7]) it was 8%; in experiment [2] (setting [8]), 54%; in experiment [2] (at 50.0 µM), 21.6%. Moreover, the growth inhibition in experiment [3] (setting [7]) was 2%; in experiment [3] (setting [8]) it was 67%; in experiment [3] (at 50.0 µM) it was 19.4%; in experiment [4] (setting [7]), 1%; in experiment [4] (setting [8]), 9%; in experiment [4] (at 50.0 µM), 25.9%. The growth inhibition in experiment [5] (setting [7]) is 5%; in experiment [5] (setting [8]) it was 72% (active); in experiment [5] (at 50.0 µM), 23.9%; in experiment [6] (setting [7]), 5%; in experiment [6] (setting [8]), 53%; in experiment [6] (at 50.0 µM) it was 18.9%.

In the case of `CN(C)c1ccc(/C=C/c2ccnc3ccccc23)cc1Cl`, the growth inhibition in experiment [1] (setting [7]) was 23%; in experiment [1] (setting [8]), 95% (active); in experiment [1] (at 50.0 µM), -10.1%; in experiment [2] (setting [7]), 4%; in experiment [2] (setting [8]) it was 97% (active); in experiment [2] (at 50.0 µM), -4.1%. The growth inhibition in experiment [3] (setting [7]) was 0%; in experiment [3] (setting [8]) it was 97% (active); in experiment [3] (at 50.0 µM), 66.8%; in experiment [4] (setting [7]) it was -6%; in experiment [4] (setting [8]), 94% (active); in experiment [4] (at 50.0 µM), -12.6%. Moreover, the growth inhibition in experiment [5] (setting [7]) is 2%; in experiment [5] (setting [8]), 97% (active); in experiment [5] (at 50.0 µM) it was 29.4%; in experiment [6] (setting [7]), -3%; in experiment [6] (setting [8]), 95% (active); in experiment [6] (at 50.0 µM), 5.25%.

For `CCC(C)(C[NH-])C[NH-].[Cl][Pt+2][Cl]`, the growth inhibition in experiment [1] (setting [7]) was 13%; in experiment [1] (setting [8]), 27%; in experiment [1] (at 50.0 µM), 28%; in experiment [2] (setting [7]), 19%; in experiment [2] (setting [8]) it was 28%; in experiment [2] (at 50.0 µM) it was 45.9%. Besides, the growth inhibition in experiment [3] (setting [7]) was 18%; in experiment [3] (setting [8]), 28%; in experiment [3] (at 50.0 µM), 3.9%; in experiment [4] (setting [7]) it was 26%; in experiment [4] (setting [8]), 34%; in experiment [4] (at 50.0 µM), 10.4%. Moreover, the growth inhibition is 11% in experiment [5] (setting [7]); 28% in experiment [5] (setting [8]); -14.7% in experiment [5] (at 50.0 µM); 25% in experiment [6] (setting [7]); 42% in experiment [6] (setting [8]); -17.6% in experiment [6] (at 50.0 µM).

Take `C(=C\[n+]1ccc2ccccc2c1)/c1ccccc1`: the growth inhibition in experiment [1] (setting [7]) was -3%; in experiment [1] (setting [8]), 35%; in experiment [1] (at 50.0 µM), 80% (active); in experiment [2] (setting [7]) it was -2%; in experiment [2] (setting [8]), 12%; in experiment [2] (at 50.0 µM) it was 26.9%. For the same molecule, the growth inhibition in experiment [3] (setting [7]) was -4%; in experiment [3] (setting [8]) it was 38%; in experiment [3] (at 50.0 µM), 68.7%; in experiment [4] (setting [7]), -3%; in experiment [4] (setting [8]) it was -3%; in experiment [4] (at 50.0 µM) it was 42.5%. Also, the growth inhibition in experiment [5] (setting [7]) was -5%; in experiment [5] (setting [8]), 27%; in experiment [5] (at 50.0 µM), 8%; in experiment [6] (setting [7]) it was 10%; in experiment [6] (setting [8]), 10%; in experiment [6] (at 50.0 µM), 74.9% (active).

With `CCOC(=O)C(=Cn1c(=S)[nH]c2ccc([N+](=O)[O-])cc21)C(=O)OCC`, the growth inhibition in experiment [1] (setting [7]) is 33%; in experiment [1] (setting [8]) it was 53%; in experiment [1] (at 50.0 µM), -36.2%; in experiment [2] (setting [7]) it was 17%; in experiment [2] (setting [8]), 22%; in experiment [2] (at 50.0 µM) it was -35.2%. The growth inhibition in experiment [3] (setting [7]) is 33%; in experiment [3] (setting [8]) it was 41%; in experiment [3] (at 50.0 µM), 0.75%; in experiment [4] (setting [7]), 20%; in experiment [4] (setting [8]), 25%; in experiment [4] (at 50.0 µM), 13.9%. The growth inhibition was 26% in experiment [5] (setting [7]); 29% in experiment [5] (setting [8]); -37.2% in experiment [5] (at 50.0 µM); 33% in experiment [6] (setting [7]); 46% in experiment [6] (setting [8]); -40.2% in experiment [6] (at 50.0 µM).
